Measured values: PubChem BioAssay AID651815 (National Center for Advancing Translational Sciences (NCATS), 2012)
The campaign covered roughly 2,100 compounds. About 1,100 (52%) were called active. Not shown: some 29% with an inconclusive outcome. The set was probably picked from earlier hits. Some of the results follow. A number with no mark means an inactive call. The call rests on the fitted dose curve; in most records, active means well fitted inhibition curve with a large enough effect; inconclusive means small, poorly fitted or top-dose-only effect; inactive means no such curve, though single readings can be large or run the other way.

molecular target: DNA dC->dU-editing enzyme APOBEC-3F (Homo sapiens) (UniProt Q8IUX4); test: qHTS for inhibitors of Vif-A3F interactions: Cherry picks counterscreen; settings: HeLa A3F-eYFP/Vif cells, eYFP fluorescence, 24 h; series mostly up to 46.1 µM; activity, negative = inhibitor: at the top concentration; further: nearly all actives have a fitted effect of over 65% in size
Procedure, shortened: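 HeLa cells stably expressing A3F-eYFP and Vif, cultured overnight, then treated 24 h at 37 degrees C with compounds at several concentrations; yellow fluorescence (488 nm Ex/500-530 nm Em) imaged on Acumen; MG132 positive control.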
On the % scale 0 is the no-effect control and ±100 the full control effect; potency means the concentration at half of the fitted maximal effect.

Chain of DNA dC->dU-editing enzyme APOBEC-3F (Homo sapiens) (Q8IUX4 whole entry, looked up): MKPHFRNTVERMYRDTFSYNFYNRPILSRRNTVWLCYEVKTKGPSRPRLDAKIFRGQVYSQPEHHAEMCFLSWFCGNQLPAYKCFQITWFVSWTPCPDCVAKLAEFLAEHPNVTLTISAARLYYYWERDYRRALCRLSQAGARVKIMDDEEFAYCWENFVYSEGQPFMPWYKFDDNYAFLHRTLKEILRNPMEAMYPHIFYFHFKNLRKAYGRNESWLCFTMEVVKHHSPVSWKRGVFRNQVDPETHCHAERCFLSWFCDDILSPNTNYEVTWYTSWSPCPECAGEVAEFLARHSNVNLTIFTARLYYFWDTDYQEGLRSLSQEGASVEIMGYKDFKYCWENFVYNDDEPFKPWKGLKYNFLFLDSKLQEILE

| Compound | activity, negative = inhibitor | Potency |
| --- | --- | --- |
| N#CC1=C(N)C(C#N)(C#N)[C@H](c2ccoc2)[C@H]2CN(Cc3ccccc3)CC=C12 | – | 4.98 µM (active) |
| CN(C)c1ccc(/C=C/C=C/c2ccnc3ccccc23)cc1 | – | 3.66 µM (active) |
| CN(C)c1ccc(/C=C/C(=O)c2ccc(O)cc2)cc1 | – | 4.61 µM (active) |
| CN(C)c1ccc(/C=N/NC(=O)c2cc(-c3ccc4c(c3)OCO4)n[nH]2)cc1 | – | 15.8 µM (active) |
| ClCC1NCC(c2ccccc2Cl)c2c1[nH]c1ccccc21 (stereo not drawn) | -5.25% | – |
| O=C(N=c1ccn(-c2nc3ccccc3nc2NS(=O)(=O)c2ccc(Cl)cc2)cc1)c1cccs1 | – | 16.4 µM (active) |
| Cc1cc2nc3c(=O)n(C4CCCCC4)c(=O)[nH]c3nc2cc1N | – | 9.2 µM (active) |
| CCC1CCCCN1CCCNC(=O)c1ccc2c(c1)N(Cc1ccccc1F)C(=O)c1ccccc1S2(=O)=O (stereo not drawn) | – | 4.11 µM (active) |
| CCOc1ccccc1Oc1nc(C)nc2c1oc1ccccc12 | – | 2.31 µM (active) |
| N#CC1=C2SCC(O)(c3ccccc3)N2C(=O)CC1c1ccccc1 (stereo not drawn) | – | 4.98 µM (active) |
| N#C/C(=C\c1ccc(-c2ccc(F)cc2F)o1)c1nc2ccccc2[nH]1 | – | 20.6 µM (active) |
| C=CCN1C=CC(=C/C=C(/C#N)C(=O)OCC)C=C1 | – | 4.61 µM (active) |
| CCOc1ccc(C(C)=O)cc1COc1cccnc1[N+](=O)[O-] | – | 9.94 µM (active) |
| CC1=CN2C(=N)/C(=C/c3ccc([N+](=O)[O-])o3)C(=O)N=C2S1 | – | 14 µM (active) |
| COc1cc(/C=C(\C#N)c2nc3ccccc3[nH]2)ccc1O | 32.8% | – |
| COc1ccc(CCNC(=O)CC2(CC3=NS(=O)(=O)c4ccccc4N3)CCCC2)cc1OC | -12% [at 36.9 µM] | – |
| CN1C(=O)N(C)c2ccc(C=O)c3cccc1c23 | 14.9% | – |
| O=C1/C(=C/c2c[nH]c3ccccc23)CCC/C1=C\c1c[nH]c2ccccc12 | – | 23.1 µM (active) |
| COc1ccc2nc(SCC(=O)N3CC(=O)Nc4ccccc43)c(C#N)cc2c1 | – | 16.4 µM (active) |
| COc1cc(OC)cc(C(=O)N2CC(=O)Nc3ccccc32)c1 | – | 1.25 µM (active) |
| NNC(=O)c1oc2nc(-c3ccccc3)cc(-c3ccco3)c2c1N | – | 16.4 µM (active) |
| Cc1ccc(NC(=O)/C=C/c2ccc([N+](=O)[O-])s2)cc1 | – | 10.3 µM (active) |
| CCN(CC)c1ccc2cc(C(N)=O)c(=N)oc2c1 | 37.6% | – |
| CCOc1ccc(CN2C(=O)c3ccccc3Sc3ccc(C(=O)O)cc32)cc1 | – | 7.31 µM (active) |

| Compound | activity, negative = inhibitor | Potency |
| --- | --- | --- |
| Cc1cc(NC(=O)/C(C#N)=C\c2ccc(-c3ccc(SC(F)F)cc3)o2)n(-c2ccccc2)n1 | – | 8.2 µM (active) |
| COc1cc(-c2noc(C)c2/C=C/c2cccc([N+](=O)[O-])c2)cc(OC)c1OC | – | 1.58 µM (active) |
| COc1cccc(/C(O)=C/c2nc3ccc(C(=O)NCCc4ccc(Cl)cc4)cc3[nH]c2=O)c1 | – | 16.4 µM (active) |
| CN(C)c1ccc(/C=C/c2ccnc3ccc(I)cc23)cc1 | – | 6.51 µM (active) |
| CC(=O)Nc1sc(/C(C#N)=C\c2cccc(Cl)c2)nc1-c1ccc(C)cc1 | – | 11.6 µM (active) |
| Fc1ccc(CNc2nc3ccccc3n3nnnc23)cc1 | – | 11.6 µM (active) |
| CCN(CC)c1ccc2cc(-c3nnc(-c4ccccc4)o3)c(=O)oc2c1 | – | 0.112 µM (active) |
| COCCNC(=O)C(=O)Nc1ccc2c(c1)N(S(=O)(=O)c1cccs1)CCC2 | – | 2.23 µM (active) |
| Cc1cccc(C)c1Nc1nc2ccccc2nc1NS(=O)(=O)c1ccccc1 | – | 23.1 µM (active) |
| CCCOc1ccc(C(=O)Nc2cccc(NC(=O)c3ccc(Cl)cc3Cl)c2)cc1 | – | 20.6 µM (active) |
| COc1ccc(-n2nnnc2-c2ccccc2)cc1 | – | 2.5 µM (active) |
| CCN1/C(=C/C=C2/SC(=Nc3cccc4ncccc34)N(C)C2=O)Sc2ccccc21 | – | 2.31 µM (active) |
| COc1ccc(N=Cc2c(O)n(-c3cccc(C)n3)c(=O)c3ccccc23)c(OC)c1 | – | 23.1 µM (active) |
| C[C@@H]1O[C@@H](O[C@@H]2C(=O)c3c(O)cc(O)cc3O[C@H]2c2ccc(O)c(O)c2)[C@H](O)[C@H](O)[C@H]1O | 4.26% [at 36.9 µM] | – |
| Cc1nc(CSc2nsc(/C=C/N(C)C)c2C#N)cs1 | 9.44% [at 36.9 µM] | – |
| COCCNC(=S)N/N=C/c1ccc(-c2ccc([N+](=O)[O-])cc2)o1 | – | 15.8 µM (active) |
| O=C1c2cccc3c(N4CCCCC4)ccc(c23)C(=O)N1c1cccc(O)c1 | – | 3.66 µM (active) |
| O=C1CC(c2cc(Br)ccc2F)c2cc3c(cc2N1)CCC3 (stereo not drawn) | – | 1.12 µM (active) |
| Cc1ccc(C)c(N2CCN(C(=O)c3cccn4c(=O)c5sccc5nc34)CC2)c1 | – | 15.8 µM (active) |
| COc1ccccc1N1CCN(C(=O)c2cc(=O)c3cc(C)cc(C)c3o2)CC1 | – | 0.125 µM (active) |
| N#CCC(=O)N/N=C/c1ccc(N2N=C(c3ccccc3)CC2c2ccccc2)cc1 (stereo not drawn) | – | 16.4 µM (active) |
| CC(C)OC(=O)c1c2c(n3ccccc13)C(=O)c1ccccc1C2=O | – | 8.2 µM (active) |
| COc1ccc(Cl)cc1NC(=O)CN(C)CC(=O)Nc1ccccc1N1CCOCC1 | – | 3.53 µM (active) |
| COc1ccc2c(C)cc(SCC#N)nc2c1 | – | 16.4 µM (active) |

| Compound | activity, negative = inhibitor | Potency |
| --- | --- | --- |
| CN(C)c1ccc(/C=C/c2ccnc3ccc(-c4ccccc4)cc23)cc1 | – | 9.2 µM (active) |
| c1ccc(-c2nccc(-c3ccc4c(c3)OCO4)n2)cc1 | – | 5.59 µM (active) |
| CN(C)c1ccc(/C=N/NC(=O)c2ccccc2Cl)cc1 | – | 3.53 µM (active) |
| N#CCSc1ccccc1NC(=O)CN1C(=O)NC(CCc2ccccc2)C1=O (stereo not drawn) | -12.4% | – |
| CCn1cc(/C=C/c2cc[n+](C)cc2)c2ccccc21 | – | 0.0498 µM (active) |
| Cc1ccc(NC(=S)Nc2ccccn2)c(C)c1 | 1.93% | – |
| CCOC(=O)c1sc(NC(=S)NC(=O)c2ccco2)nc1C | 1.21% | – |
| O=C1c2ccccc2-c2onc3c(N4CCN(C5CCCCC5)CC4)cc(NCCO)c1c23 | – | 5.8 µM (active) |
| N=C1S/C(=C\c2ccc(-c3cccc(Cl)c3)o2)C(=O)N1c1nccs1 | – | 18.4 µM (active) |
| Cc1ccc(C(=O)CSC2=C(C#N)C(c3ccco3)C3=C(CCCC3=O)N2)cc1 (stereo not drawn) | – | 9.94 µM (active) |
| O=C(N/N=C/C=C/c1ccco1)c1ccncc1 | -20.7% | – |
| COc1ccc(NS(=O)(=O)c2cc([N+](=O)[O-])ccc2N/N=C/c2c(C)[nH]c3ccccc23)cc1 | – | 10.3 µM (active) |
| C/C(CCc1ccc2c(c1)OCO2)=N\NC(=S)NC(C)C | 12.8% | – |
| CCOc1ccccc1Nc1nnc(-c2cc3cc(OC)ccc3oc2=O)s1 | – | 9.2 µM (active) |
| O=C(NCc1ccccc1)C1Cc2c(-c3cccc(F)c3)ccnc2O1 (stereo not drawn) | – | 2.8 µM (active) |
| CC(=O)c1cccc(-c2ccnc3c2CC(C(=O)NCC2CC2)O3)c1 (stereo not drawn) | – | 14 µM (active) |
| Cc1ccc(C2=NN(C(=O)c3cccs3)C(c3ccccc3O)C2)cc1 (stereo not drawn) | -4.39% [at 36.9 µM] | – |
| COc1ccc(C(=O)C[n+]2cccc3cc(Cl)ccc32)cc1 | – | 20.6 µM (active) |
| CC(C)(C)c1ccc(Cn2c(=O)cnc3ccccc32)cc1 | -20.8% | – |
| CC1(C(=O)NCc2ccco2)Cc2c(-c3cccc(C(N)=O)c3)ccnc2O1 (stereo not drawn) | – | 14 µM (active) |
| Nc1[nH]c2cc([N+](=O)[O-])ccc2c1-c1ccccn1 | – | 20.6 µM (active) |
| CC(C)n1c(O)c(N=Nc2ccc(Cl)nn2)c2ccccc21 | – | 18.4 µM (active) |
| O=[N+]([O-])c1cc(-c2nc(-c3ccccc3)no2)ccc1NCc1ccco1 | – | 13 µM (active) |
| COc1cc2cc(-c3ccc(OC)c(OC)c3C)nc(N)c2cc1OC | – | 1.77 µM (active) |

| Compound | activity, negative = inhibitor | Potency |
| --- | --- | --- |
| CCC(=O)NC(=S)Nc1cccc(Cl)c1N1CCCC1 | -20.3% | – |
| CNC(=O)C(Sc1nc(C)nc2c1oc1ccccc12)C(C)=O (stereo not drawn) | -17.5% [at 36.9 µM] | – |
| Cc1c(=O)n(OCc2ccc(Cl)cc2)c2ccccc2[n+]1[O-] | -16.2% [at 36.9 µM] | – |
| CCN(CC)C(=O)c1sc2nc(-c3cccs3)cc(-c3ccc(Cl)cc3)c2c1N | – | 14 µM (active) |
| CCOC(=O)/C=c1\s/c(=C\c2c(OC)ccc3ccccc23)c(=O)n1CC(=O)NCC1CCCO1 (stereo not drawn) | – | 4.61 µM (active) |
| CN1CCCc2cc(/C=C/c3ccnc4ccccc34)ccc21 | – | 2.59 µM (active) |
| CCN(CC)c1ccc(/C=c2/sc3nnc(-c4ccccc4C)n3c2=O)cc1 | – | 16.4 µM (active) |
| Cc1cc2nc3c(=O)n(CCc4ccccc4)c(=O)[nH]c3nc2cc1N | – | 5.17 µM (active) |
| Cc1ccc(Cn2nnc3c(=O)n(CC(=O)NCc4ccccc4)cnc32)cc1 | – | 14 µM (active) |
| CC(C)Cn1c(N)c(C(=O)COC(=O)c2ccc([N+](=O)[O-])o2)c(=O)n(C)c1=O | -5.06% [at 36.9 µM] | – |
| CCOC(=O)C(=Cc1ccc(-n2ccnc2)cc1)C(=O)OCC | – | 12.5 µM (active) |
| CCN1C(=S)SC(=O)C1=C1C=C(C)N(Cc2ccco2)C(C)=C1 | – | 15.8 µM (active) |
| Cc1cc(OCC(=O)Nc2nnc(C3CC3)s2)ccc1Cl | -5.8% [at 36.9 µM] | – |
| Cn1cc(/C=C2\SC(=S)N(NC(=O)c3cccc(Cl)c3)C2=O)c2ccccc21 | – | 16.4 µM (active) |
| COc1cc(/C=C2\C(=N)N3N=CSC3=NC2=O)cc(Br)c1OC(=O)c1ccco1 | 28.5% | – |
| CN(C)c1ccc(/C=C/c2cnnc3ccccc23)cc1 | – | 20.6 µM (active) |
| O=C(N/N=C/c1ccc(Cl)cc1)c1cc2c(s1)-c1ccccc1CC2 | – | 5.59 µM (active) |
| CN(C)c1ccc(/C=C2\NC(=S)N(Cc3ccccc3)C2=O)cc1 | – | 2.23 µM (active) |
| Cc1ccc2nccc(/C=C/c3ccc(N(C)C)cc3)c2c1 | – | 9.2 µM (active) |
| O=C(NCc1cccs1)C1CCN(c2ccc(S(=O)(=O)N3CCOCC3)cc2Cl)CC1 | – | 2.8 µM (active) |
| COc1ccc(-c2cc3ccccc3oc2=O)cc1NC(=S)NC(=O)c1ccc2c(c1)OCCO2 | – | 6.51 µM (active) |
